# Laboratory results as given in PMC5540273 (PLoS ONE, 2017).
# Values joined by “and” are separate entries in the source; they are usually repeats but may differ in a detail not shown here. Equal entries are not always repeated. Where two headings read alike, the source gives them in different places.
# Assays:
# [1] = tested on: T1, DRAK1; conditions: n = 1
# T1 construct: gene STK17A
# [2] = tested on: T2, DRAK2; conditions: n = 1
# T2 construct: gene STK17B
# [3] = tested on: DYRK1A; conditions: n = 1
# [4] = tested on: DYRK1B; conditions: n = 1
# [5] = tested on: DYRK2; conditions: n = 1
# [6] = tested on: EGFR; conditions: n = 1
# [7] = tested on: EIF2AK1; conditions: concentration: 1 μM, replicates: in singlicate; n = 1
# [8] = tested on: EPHA1; conditions: n = 1
# [9] = tested on: EPHA2; conditions: n = 1
# [10] = tested on: EPHA3; conditions: concentration: 1 μM, replicates: in singlicate; n = 1
# [11] = tested on: EPHA4; conditions: n = 1
# [12] = tested on: EPHA5; conditions: concentration: 1 μM, replicates: in singlicate; n = 1
# [13] = tested on: EPHA6; conditions: n = 1
# [14] = tested on: EPHA7; conditions: n = 1
# [15] = tested on: EPHA8; conditions: n = 1
# [16] = tested on: EPHB1; conditions: n = 1
# [17] = tested on: EPHB2; conditions: concentration: 1 μM, replicates: in singlicate; n = 1
# [18] = tested on: EPHB3; conditions: n = 1
# [19] = tested on: EPHB4; conditions: n = 1
# [20] = tested on: EPHB6; conditions: n = 1
# [21] = concentration: 1 μM, replicates: in singlicate
# [22] = concentration: 1 μM,replicates: in singlicate, 1 µM
# 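Also: KINOMEscan kinase panel screen.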
compound,measurement,setting,value
Fc1cccc(COc2nnc(-c3ccc4c(c3)CCO4)o2)c1,%Inh,[1]; [21],6%
same,%Inh,[2]; [21],33%
same,%Inh,[3]; [21],44%
same,%Inh,[4]; [21],65%
same,%Inh,[5]; [21],3%
same,%Inh,[6]; [21],6%
same,%Inh,[7],0%
same,%Inh,[8]; [21],0%
same,%Inh,[9]; [21],0%
same,%Inh,[10],0%
same,%Inh,[11]; [21],0%
same,%Inh,[12],0%
same,%Inh,[13]; [21],11%
same,%Inh,[14]; [21],14%
same,%Inh,[15]; [21],16%
same,%Inh,[16]; [21],20%
same,%Inh,[17],0%
same,%Inh,[18]; [21],20%
same,%Inh,[19]; [21],16%
same,%Inh,[20]; [21],0%
Cc1nnc(-c2ccc3occ(-c4ccc(S(C)=O)cc4)c3c2)[nH]1 (centres unmarked),%Inh,[1]; [21],26%
same,%Inh,[2]; [21],41%
same,%Inh,[3]; [21],19%
same,%Inh,[4]; [21],7%
same,%Inh,[5]; [21],45%
same,%Inh,[6]; [21],0%
same,%Inh,[7],0%
same,%Inh,[8]; [21],0%
same,%Inh,[9]; [21],0%
same,%Inh,[10],0%
same,%Inh,[11]; [21],24%
same,%Inh,[12],10%
same,%Inh,[13]; [21],34%
same,%Inh,[14]; [21],7%
same,%Inh,[15]; [21],6%
same,%Inh,[16]; [21],0%
same,%Inh,[17],16%
same,%Inh,[18]; [21],17%
same,%Inh,[19]; [21],16%
same,%Inh,[20]; [21],13%
Cc1ccc(C(=O)Nc2ccc(Nc3ccnc4cc(-c5ccccn5)ccc34)cc2O)cc1.Cl [GW440146],%Inh,[1]; [21],0%
same,%Inh,[2]; [21],11%
same,%Inh,[3]; [21],18%
same,%Inh,[4]; [21],0%
same,%Inh,[5]; [21],0%
same,%Inh,[6]; [21],32%
same,%Inh,[7],0%
same,%Inh,[8]; [21],4%
same,%Inh,[9]; [21],0%
same,%Inh,[10],0%
same,%Inh,[11]; [21],0%
same,%Inh,[12],0%
same,%Inh,[13]; [21],0%
same,%Inh,[14]; [21],4%
same,%Inh,[15]; [21],10%
same,%Inh,[16]; [21],5%
same,%Inh,[17],14%
same,%Inh,[18]; [21],0%
same,%Inh,[19]; [21],0%
same,%Inh,[20]; [21],48%
COc1cc2nccc(Nc3ccc(NC(=O)c4ccc(C)cc4)c(O)c3)c2cc1OC.Cl [GW440132],%Inh,[1]; [21],0%
same,%Inh,[2]; [21],0%
same,%Inh,[3]; [21],11%
same,%Inh,[4]; [21],7%
same,%Inh,[5]; [21],18%
same,%Inh,[6]; [21],0%
same,%Inh,[7],0%
same,%Inh,[8]; [21],17%
same,%Inh,[9]; [21],8%
same,%Inh,[10],0%
same,%Inh,[11]; [21],0%
same,%Inh,[12],0%
same,%Inh,[13]; [21],3%
same,%Inh,[14]; [21],2%
same,%Inh,[15]; [21],5%
same,%Inh,[16]; [21],6%
same,%Inh,[17],0%
same,%Inh,[18]; [21],12%
same,%Inh,[19]; [21],10%
same,%Inh,[20]; [21],19%
Cc1cc(NCC(c2ccccc2)c2ccccc2)nc(NCc2ccc(C(F)(F)F)cc2)n1 [GW497681],%Inh,[1]; [21],0%
same,%Inh,[2]; [21],0%
same,%Inh,[3]; [21],0%
same,%Inh,[4]; [21],0%
same,%Inh,[5]; [21],3%
same,%Inh,[6]; [21],10%
same,%Inh,[7],0%
same,%Inh,[8]; [21],0%
same,%Inh,[9]; [21],3%
same,%Inh,[10],0%
same,%Inh,[11]; [21],0%
same,%Inh,[12],0%
same,%Inh,[13]; [21],0%
same,%Inh,[14]; [21],7%
same,%Inh,[15]; [21],6%
same,%Inh,[16]; [21],0%
same,%Inh,[17],0%
same,%Inh,[18]; [21],0%
same,%Inh,[19]; [21],7%
same,%Inh,[20]; [21],8%
COc1cc(Nc2nccc(N3CCC(NC(=O)Nc4cc(C)ccc4C)C3)n2)cc(OC)c1OC (centres unmarked) [GSK1379762],%Inh,[1]; [21],0%
same,%Inh,[2]; [21],0%
same,%Inh,[3]; [21],25%
same,%Inh,[4]; [21],16%
same,%Inh,[5]; [21],19%
same,%Inh,[6]; [21],63%
same,%Inh,[7],0%
same,%Inh,[8]; [21],22%
same,%Inh,[9]; [21],8%
same,%Inh,[10],0%
same,%Inh,[11]; [21],26%
same,%Inh,[12],0%
same,%Inh,[13]; [21],18%
same,%Inh,[14]; [21],25%
same,%Inh,[15]; [21],33%
same,%Inh,[16]; [21],12%
same,%Inh,[17],0%
same,%Inh,[18]; [21],16%
same,%Inh,[19]; [21],4%
same,%Inh,[20]; [21],89%
COc1cccc(NC(=O)NC2CCN(c3ccnc(Nc4ccc(F)cc4)n3)C2)c1 (centres unmarked) [GSK1379721],%Inh,[1]; [21],0%
same,%Inh,[2]; [21],0%
same,%Inh,[3]; [21],0%
same,%Inh,[4]; [21],30%
same,%Inh,[5]; [21],26%
same,%Inh,[6]; [21],17%
same,%Inh,[7],0%
same,%Inh,[8]; [21],12%
same,%Inh,[9]; [21],0%
same,%Inh,[10],0%
same,%Inh,[11]; [21],0%
same,%Inh,[12],0%
same,%Inh,[13]; [21],0%
same,%Inh,[14]; [21],0%
same,%Inh,[15]; [21],3%
same,%Inh,[16]; [21],17%
same,%Inh,[17],0%
same,%Inh,[18]; [21],0%
same,%Inh,[19]; [21],0%
same,%Inh,[20]; [21],33%
O=C(Nc1n[nH]c2nc(-c3nccs3)c(Br)cc12)C1CCCC1 [SB-742609],%Inh,[1]; [21],4%
same,%Inh,[2]; [21],0%
same,%Inh,[3]; [21],16%
same,%Inh,[4]; [21],15%
same,%Inh,[5]; [21],35%
same,%Inh,[6]; [21],32%
same,%Inh,[7],0%
same,%Inh,[8]; [21],17%
same,%Inh,[9]; [21],9%
same,%Inh,[10],0%
same,%Inh,[11]; [21],25%
same,%Inh,[12],0%
same,%Inh,[13]; [21],20%
same,%Inh,[14]; [21],10%
same,%Inh,[15]; [21],14%
same,%Inh,[16]; [21],0%
same,%Inh,[17],0%
same,%Inh,[18]; [21],26%
same,%Inh,[19]; [21],10%
same,%Inh,[20]; [21],46%
COc1ccc(CNC(=O)NC2CCN(c3ccnc(Nc4cc(OC)c(OC)c(OC)c4)n3)C2)cc1 (centres unmarked) [GSK1379748],%Inh,[1]; [21],10%
same,%Inh,[2]; [21],0%
same,%Inh,[3]; [21],6%
same,%Inh,[4]; [21],32%
same,%Inh,[5]; [21],0%
same,%Inh,[6]; [21],31%
same,%Inh,[7],0%
same,%Inh,[8]; [21],1%
same,%Inh,[9]; [21],14%
same,%Inh,[10],0%
same,%Inh,[11]; [21],3%
same,%Inh,[12],0%
same,%Inh,[13]; [21],0%
same,%Inh,[14]; [21],0%
same,%Inh,[15]; [21],8%
same,%Inh,[16]; [21],20%
same,%Inh,[17],0%
same,%Inh,[18]; [21],0%
same,%Inh,[19]; [21],0%
same,%Inh,[20]; [21],91.8%
CSc1nn2c(=O)cc(N3CCOCC3)nc2n1Cc1cccc(C(F)(F)F)c1C [GSK2363608],%Inh,[1]; [22],0% and 17%
same,%Inh,[2]; [22],0% and 8%
same,%Inh,[3]; [22],23% and 21%
same,%Inh,[4]; [22],8% and 13%
same,%Inh,[5]; [22],16% and 14%
same,%Inh,[6]; [22],36% and 20%
same,%Inh,[7],0%
same,%Inh,[8]; [22],28% and 9%
same,%Inh,[9]; [22],5% and 0%
same,%Inh,[10],0%
same,%Inh,[11]; [22],2% and 23%
same,%Inh,[12],0%
same,%Inh,[13]; [22],0% and 12%
same,%Inh,[14]; [22],8% and 6%
same,%Inh,[15]; [22],0% and 18%
same,%Inh,[16]; [22],0% and 9%
same,%Inh,[17],0%
same,%Inh,[18]; [22],3% and 28%
same,%Inh,[19]; [22],13% and 17%
same,%Inh,[20]; [22],29% and 12%
